Laboratory results: PubChem BioAssay (Tox21)
Results filed as inconclusive are left out. A number with no mark means an inactive call. Activity calls are given as the source filed them. Calls follow the shape of the dose curve; as a rule, active = well fitted activation curve with a large enough effect in the repeat runs; inconclusive = weak or mixed curves; inactive = no such curve, though single readings can be large or run the other way.

Experiment: qHTS assay to identify small molecule agonists of the estrogen related receptor signaling pathway with the pleiotropic PPARgamma coactivator (PGC) (AID 1224823)
Details: ERR/PGC reporter cell line, luciferase agonist mode; series mostly up to 46.1 µM; activation: at the top concentration
Summary of the method: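 Compounds dissolved in DMSO are added by pin tool to PGC/ERR cells that have settled for 6 h, and incubation continues 18 h at 37 C. Reporter output is measured as One-Glo luminescence.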
% is scaled to controls: 0 for no effect and ±100 for the full control effect; potency is read from the fitted curve at half-maximal effect.

Compound | activation [%] | Potency
COCCOc1cc2ncnc(Cl)c2cc1OCCOC | -12.2 | 
C[C@]12C=CC(=O)C=C1CC[C@@H]1C2=CC[C@]2(C)[C@@H](C(=O)CN3CCN(c4cc(N5CCCC5)nc(N5CCCC5)n4)CC3)CC[C@@H]12 | -9.72 | 
NC(N)=NCc1cccc(I)c1 | -13.9 | 
CCN(CC)CCn1c(=O)c(Cc2ccc(OC)cc2)nc2ccccc21 | 3.43 | 
O=C(Nc1ccc2c(c1)CCN(Cc1ncn[nH]1)C2)c1ccccc1-c1ccc(C(F)(F)F)cc1 | -11.4 | 
O=C1C2C=CC=CC2=NC(=S)N1CCN1CCC(=C(c2ccc(F)cc2)c2ccc(F)cc2)CC1 (stereo not drawn) | -18.7 | 
N=C(N)c1ccc(N)cc1 | -11.2 | 
COc1cc(SC)ccc1C(=O)N1CCC(Cc2ccccc2)CC1 | -13.6 | 
COc1cccc(C(=O)NCCN2CCN(c3ccc(Cl)cc3)CC2)c1 | -8.41 | 
CC(C)(C)c1ccc(/C=C/C(=O)Nc2ccc3c(c2)OCCO3)cc1 | -7.86 | 
Clc1ccc(N2CCN(Cc3cc4ccccn4n3)CC2)cc1 | -14.2 | 
CN=c1nc(-c2ccccc2)n(-c2ccccc2)s1 | -29.5 | 
O=[N+]([O-])c1ccc(CNc2nc(NCc3cccc(C(F)(F)F)c3)nc3nc[nH]c23)cc1 | -12.1 | 
COc1cccc(OC)c1OCCNCC1COc2ccccc2O1 (stereo not drawn) | -7.52 | 
Nc1nc2ccc(Cl)cc2c2nc(-c3ccco3)nn12 | -6.61 | 
CNC(=O)[C@H]1O[C@@H](n2cnc3c(NCc4cccc(I)c4)ncnc32)[C@H](O)C1O (stereo partly drawn) |  | 944 nM (active)
O=C1NC(c2cccc([N+](=O)[O-])c2)=CCN1c1ccccc1O | 2.65 | 
Cc1ccccc1/C=C/C1=NCCN1 | -8.2 | 
COc1ccc(-c2cc(=O)c3c(O)c(OC)c(OC)cc3o2)cc1O | 7.23 | 

Compound | activation [%] | Potency
CCCCCCN(CCCCCC)C(=O)Cc1c(-c2ccc(F)cc2)[nH]c2ccccc12 | -8.75 | 
CC(=O)NC[C@H]1CN(c2ccc(N3CCOCC3)c(F)c2)C(=O)O1 | -4.14 | 
Cc1cccc(C)c1OCC(N)C(C)C (stereo not drawn) | 4.11 | 
C[C@@]1(C2CCCC2)Cc2cc(OCC(=O)O)c(Cl)c(Cl)c2C1=O | -12.9 | 
O=C(CCc1ccncc1)NNC(=O)N1Cc2ccccc2Oc2ccc(Cl)cc21 | -8.44 | 
CCC1(O)CC2CN(CCc3c([nH]c4ccccc34)[C@@](C(=O)OC)(c3cc4c(cc3OC)N(C)C3[C@]45CCN4CC=C[C@@](CC)([C@@H](OC(C)=O)[C@]3(O)C(=O)OC)[C@H]45)C2)C1 (stereo partly drawn) | -13.3 | 
O=C(CCSCc1ccco1)NNC(=O)N1Cc2ccccc2Oc2ccc(Cl)cc21 | -12.7 | 
Oc1ccc(-c2nc(-c3ccc(F)cc3)c(-c3ccncc3)[nH]2)cc1 | -5.23 | 
N#Cc1cc([N+](=O)[O-])c2sc(C(N)=O)[n+]([O-])c2c1 | -2.44 | 
N=C(N)c1ccc(OCCCCCOc2ccc(C(=N)N)cc2)cc1 (tested in a mixture with another compound) | -12 | 
c1ccc(C(NCCNC(c2ccccc2)c2ccccc2)c2ccccc2)cc1 | -13 | 
c1ccc(CN2CCC3(CCCc4ccccc43)CC2)cc1 | -7.28 | 
CC(C)[C@H](NC(=O)OCc1ccccc1)C(=O)N[C@H](C=O)Cc1ccccc1 | -11.9 | 
Cn1cc(C(F)(F)F)nc1-c1ccc(OCC(O)CNCCOc2ccc(O)c(C(N)=O)c2)cc1 (stereo not drawn) | -7.88 | 
CN1CCc2cccc3c2C1Cc1ccc(O)c(O)c1-3 (stereo not drawn) | -24.5 | 
CCCCCCCC/C=C\CCCCCCCC(=O)NCCc1ccc(O)c(O)c1 | 9.5 | 
CCCc1c(-c2ccc(O)cc2)nn(-c2ccc(O)cc2)c1-c1ccc(O)cc1 | -10.8 | 
c1ccc(C(NCc2cccnc2)(c2ccccc2)c2ccccc2)cc1 | -20.2 | 
O=c1cc(N2CCOCC2)oc2c(-c3ccccc3)cccc12 | -14.4 | 
